Laboratory results taken from the supplement of paper PMC9694430.
Where a name gives a salt, the structure may show the parent alone.

Experiments:
Assay in all cases: thermal shift delta Tm vs DMSO control; higher = stronger stabilization (binding)
Conditions in all cases: 12.5 µM; protein concentration 2 µM
LOC_OS01G01410-cb001 = tested on: LOC_OS01G01410-cb001
Outline: (§1)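 Compounds dissolved in DMSO were added to purified rice kinase domain constructs, which had been expressed in E. coli, for differential scanning fluorimetry. Each well held 19.5 μl of 2 μM kinase in 100 mM potassium phosphate pH 7.5, 150 mM NaCl, 10% glycerol and 5 × SYPRO Orange. Fluorescence was followed from 25°C to 95°C at a rate of 0.05°C/s. Shifts in Boltzmann-fitted melting temperature are triplicate means relative to DMSO-only protein.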

LOC_OS01G02750-cb003 = tested on: LOC_OS01G02750-cb003
Outline: as §1

LOC_OS01G10900-cb004 = tested on: LOC_OS01G10900-cb004
Outline: as §1

LOC_OS01G13800-cb001 = tested on: LOC_OS01G13800-cb001
Outline: as §1

LOC_OS01G14860-cb001 = tested on: LOC_OS01G14860-cb001
Outline: as §1

LOC_OS01G21960-cb002 = tested on: LOC_OS01G21960-cb002
Outline: as §1

LOC_OS01G39600-cb002 = tested on: LOC_OS01G39600-cb002
Outline: as §1

LOC_OS01G48390-cb002 = tested on: LOC_OS01G48390-cb002
Outline: as §1

LOC_OS01G51400-cb002 = tested on: LOC_OS01G51400-cb002
Outline: as §1

LOC_OS01G52050-cb004 = tested on: T1, LOC_OS01G52050-cb004
T1 sequence (whole entry): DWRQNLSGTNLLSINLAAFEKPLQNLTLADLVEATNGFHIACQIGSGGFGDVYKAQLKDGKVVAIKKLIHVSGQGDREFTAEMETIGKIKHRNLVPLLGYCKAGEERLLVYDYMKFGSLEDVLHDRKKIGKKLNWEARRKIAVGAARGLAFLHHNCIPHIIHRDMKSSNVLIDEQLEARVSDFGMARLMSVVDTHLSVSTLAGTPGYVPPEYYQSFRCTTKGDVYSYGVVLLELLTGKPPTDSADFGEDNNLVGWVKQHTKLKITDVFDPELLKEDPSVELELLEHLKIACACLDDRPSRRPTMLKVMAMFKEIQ
Outline: as §1

| SMILES | thermal shift delta Tm (LOC_OS01G01410-cb001) [°C] | thermal shift delta Tm (LOC_OS01G02750-cb003) [°C] | thermal shift delta Tm (LOC_OS01G10900-cb004) [°C] | thermal shift delta Tm (LOC_OS01G13800-cb001) [°C] | thermal shift delta Tm (LOC_OS01G14860-cb001) [°C] | thermal shift delta Tm (LOC_OS01G21960-cb002) [°C] | thermal shift delta Tm (LOC_OS01G39600-cb002) [°C] | thermal shift delta Tm (LOC_OS01G48390-cb002) [°C] | thermal shift delta Tm (LOC_OS01G51400-cb002) [°C] | thermal shift delta Tm (LOC_OS01G52050-cb004) [°C] |
| --- | --- | --- | --- | --- | --- | --- | --- | --- | --- | --- |
| CS(=O)(=O)N1CCc2c(-c3cnc(N)nc3)nc(N3CCOCC3)nc21 | 0.53 | 3.27 | -0.12 | 0.32 | 0.7 | 0.72 | -0.17 | 0.96 | 0.18 | 0.32 |
| NCC(=O)Nc1ccc(-n2nc(C(F)(F)F)cc2-c2ccc3c(ccc4ccccc43)c2)cc1 | 1.11 | 6.14 | 0.31 | -0.76 | -0.8 | 0.55 | 2.28 | 0.79 | -0.21 | 2.4 |
| N#Cc1c(O)c2c(-c3ccc(-c4ccccc4O)cc3)csc2[nH]c1=O | 0.93 | 1.74 | 0.92 | 1.23 | 0.8 | 1.72 | 0.7 | 0.95 | 0.44 | 0.93 |
| CN(C)C/C=C/C(=O)Nc1ccc(C(=O)Nc2cccc(Nc3ncc(Cl)c(-c4c[nH]c5ccccc45)n3)c2)cc1 | 4.03 | 6.62 | 0.47 | 1.95 | 7.28 | 4.75 | 2.35 | 3.99 | 1.75 | 9.77 |
| CCN1CCN(Cc2ccc(C(=O)Nc3ccc(C)c(Oc4ccc5c(c4)CC(=O)N5)c3)cc2C(F)(F)F)CC1 | 0.03 | 1.85 | 2.1 | 0.59 | 0.51 | 1.73 | -0.14 | 0.94 | 0.25 | 1.08 |
| CNC(=O)c1cc(Oc2ccc(NC(=O)Nc3ccc(Cl)c(C(F)(F)F)c3)cc2)ccn1 [Sorafenib Tosylate] | 2.14 | 5.21 | 1.97 | 1.97 | 5.9 | 2.13 | 2.03 | 2.56 | 1.31 | 5.16 |
| Oc1cccc(-c2nc(N3CCOCC3)c3oc4ncccc4c3n2)c1 | 0.96 | 0.09 | 0.03 | 0.75 | 0.17 | 0.64 | 0.74 | 0.11 | 0.21 | 0.11 |
| CCn1c(=O)c(-c2ccc(Cl)cc2Cl)cc2cnc(Nc3ccc(N4CCNCC4)c(F)c3)nc21 | 5.82 | 1.71 | 7.68 | 0.11 | 3.38 | 0.97 | 5.06 | 2.05 | -0.48 | 5.06 |
| COC(=O)N[C@@H](C)CNc1nccc(-c2cn(C(C)C)nc2-c2cc(Cl)cc(NS(C)(=O)=O)c2F)n1 [Encorafenib (LGX818)] | 0.41 | 0.83 | 0.1 | -0.12 | 5.56 | 0.28 | 0.05 | 0.2 | 0.1 | 0.5 |
| CCOc1cc2ncc(C#N)c(Nc3ccc(OCc4ccccn4)c(Cl)c3)c2cc1NC(=O)/C=C/CN(C)C [Neratinib (HKI-272)] | 1.9 | 1.42 | 1 | 0.47 | 6.67 | 0.71 | 5.12 | 0.77 | 0.27 | 2.11 |
| CN1CCN(CCOc2cc(OC3CCOCC3)c3c(Nc4c(Cl)ccc5c4OCO5)ncnc3c2)CC1 [Saracatinib (AZD0530)] | 0.88 | 0.03 | 0.58 | 0.11 | 0.28 | 0.14 | -0.05 | 0.23 | 0.26 | 1.72 |
| Cc1nc(Nc2n[nH]c3c2CN(C(=O)N[C@H](CN(C)C)c2ccccc2)C3(C)C)c2sccc2n1 | 0.37 | 2.46 | 0.23 | -0.4 | 4.22 | 2.47 | 0.6 | 0.23 | 0.28 | 0.94 |
| Nc1ccc(C(=O)Nc2cccc(-c3nc(N4CCOCC4)c4oc5ncccc5c4n3)c2)cn1 | 1.9 | 1.58 | 1.27 | 0.49 | 0.58 | 0.56 | 0.13 | 0.28 | 0.29 | 0.45 |
| O=C1NC(=O)C(c2cnc3ccccn23)=C1c1cn2c3c(cc(F)cc13)CN(C(=O)N1CCCCC1)CC2 | 0.36 | 0.62 | 0.19 | 0.44 | 4.55 | 2.13 | 5.95 | 0.1 | 0.37 | 0.22 |
| COc1ccc(Cl)cc1NC(=O)Nc1cc(C)nc2ccccc12 | 0.77 | 3.02 | 0.18 | 0.68 | 0.5 | 1.37 | -1.53 | 5.48 | 1.15 | 1.3 |
| N#Cc1c(Oc2ccc(F)c(NC(=O)Cc3cccc(C(F)(F)F)c3)c2)ccc2nc(NC(=O)C3CC3)sc12 | 1 | 2.13 | 0.14 | 0.81 | 0.57 | 1.14 | 0.16 | 1.04 | 1.02 | 0.32 |
| Cc1cc(N2CCOCC2)cc2[nH]c(-c3c(NC[C@@H](O)c4cccc(Cl)c4)cc[nH]c3=O)nc12 | 4.78 | 2.98 | -0.47 | 0.09 | 1.24 | 1.2 | 2.56 | 1.43 | 0.28 | 3.88 |
| C[C@@H]1CN(CC(=O)Nc2ccc3c(c2)Cc2cccc(-c4cc(=O)cc(N5CCOCC5)o4)c2S3)C[C@H](C)O1 | 0.15 | 1.53 | 0.85 | 0.28 | 1.89 | 0.63 | -0.34 | 0.3 | 0.05 | 0.42 |
| C=CC(=O)N1CC[C@@H](Oc2nc(Nc3ccc(N4CCC(N5CCN(C)CC5)CC4)cc3)c(C(N)=O)nc2CC)C1 [Naquotinib(ASP8273)] | 5.21 | 1.59 | 4.44 | -0.4 | 4.17 | 2.68 | 1.51 | 3.38 | -0.03 | 2.34 |
